Compound activity deposited in PubChem by The Scripps Research Institute Molecular Screening Center.
An excerpt weighted towards active compounds, which were near 3.5% of everything screened.
GPR151 activ = activates the human receptor GPR151; Q8TDV0; PathHunter beta-arrestin GPR151 cells, luminescence; activation, % at 11.2 µM; 650,000 tested, 1% active; AID 1508602; in the data active = activation above about 4.9%
MITF inh = blocks human microphthalmia-associated transcription factor; 650,000 tested, 0.91% active; AlphaScreen MITF homodimerization, bead proximity signal; inhibition, % at 2.6 µM; O75030; AID 1259374; in the data active = inhibition above about 50%
FBW7 activator = activators of human E3 ligase FBW7; AID 1259310; normalized activity (activation), % at 26.1 µM; AlphaScreen FBW7–phospho-cyclin E peptide binding, activator screen; 650,000 tested, 0.13% active; in the data active = normalized activity above about 1.9%;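 note: purified mutant Fbw7 with reduced substrate affinity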
Target sequence (Q969H0 whole entry, looked up): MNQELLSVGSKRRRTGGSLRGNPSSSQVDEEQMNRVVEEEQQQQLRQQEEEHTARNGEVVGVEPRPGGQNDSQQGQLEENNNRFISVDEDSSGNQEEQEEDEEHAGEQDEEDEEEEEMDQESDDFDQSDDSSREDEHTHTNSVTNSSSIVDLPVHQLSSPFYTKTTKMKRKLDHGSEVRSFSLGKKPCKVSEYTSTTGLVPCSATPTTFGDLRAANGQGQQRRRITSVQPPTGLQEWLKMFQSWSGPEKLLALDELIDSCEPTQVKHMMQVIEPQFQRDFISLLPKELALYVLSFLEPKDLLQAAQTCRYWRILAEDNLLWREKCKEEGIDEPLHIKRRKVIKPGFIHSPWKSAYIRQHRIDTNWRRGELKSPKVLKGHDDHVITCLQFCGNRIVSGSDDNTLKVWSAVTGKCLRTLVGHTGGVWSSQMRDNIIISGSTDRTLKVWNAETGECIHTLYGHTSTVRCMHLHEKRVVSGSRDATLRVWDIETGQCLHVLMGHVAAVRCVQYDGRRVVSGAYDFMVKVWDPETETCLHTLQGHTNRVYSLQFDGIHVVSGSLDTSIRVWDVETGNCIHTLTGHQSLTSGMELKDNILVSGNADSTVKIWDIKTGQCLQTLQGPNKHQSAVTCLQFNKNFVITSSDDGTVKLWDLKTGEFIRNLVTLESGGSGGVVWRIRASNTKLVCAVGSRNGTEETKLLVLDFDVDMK
TEAD-YAP inh = TEAD-YAP interaction inhibition. HEK-TIYL cells, TEAD-Gal4/YAP UAS-luciferase luminescence. inhibition, % at 9.12 µM. 640,000 tested, 1.4% active; in the data active = inhibition above about 32%
GPR151 confirm = confirmation of human GPR151 activators; shares compounds with GPR151 activ; GPR151 PathHunter beta-arrestin cells, luminescence, 90 min; % of EA-reagent control over plate median; activation, % at 11.2 µM; 6,700 tested, under 10 active;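 active = mean percent activation across replicates above the confirmation screen cutoff of 4.91%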
GPR119 counter = counter-screen for GPR151 activators: effect on human GPR119 | 6,700 tested, 0.3% active | activation, % at 11.2 µM | GPR119 PathHunter beta-arrestin cells, luminescence, 90 min; 0 = compound-well median, 100 = enzyme-acceptor control | shares compounds with GPR151 activ;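 active = mean percent activation in the counterscreen above 29.09%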;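 note: counterscreen on off-target GPR119 to flag nonselective hits from the GPR151 activator screen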
Each line names hits and unclear results; the compound was inactive in the other large screens (follow-up assays come after a bar, where shown); ! = not confirmed by another sample.

Cn1ccnc1CNCCS(=O)(=O)c1cccc(Nc2ccc(-c3cccc(F)c3)cn2)c1	none (no result: MITF inh, FBW7 activator, TEAD-YAP inh)
COc1ccc(Nc2nc(C)c3ccccc3n2)cc1	none
Clc1ccccc1-n1ncnc1-c1ccc2c(c1)OCO2	none
Cc1ccc(OCC(=O)Nc2sc3c(c2C(N)=O)CCCC3)c(Br)c1	none
Cc1ccccc1C(=O)NCCN1CCn2cc(OCc3ccccc3)c(=O)cc2C1=O	none
CN1CCCc2cc(C(CN)N3CCCCC3)ccc21 (stereo not given)	GPR151 activ 6.7 | GPR151 confirm inactive | GPR119 counter inactive
O=C(Nc1ccc(S(=O)(=O)Nc2nccs2)cc1)c1ccc([N+](=O)[O-])cc1Cl	GPR151 activ 5.2 | GPR151 confirm inactive | GPR119 counter inactive
CCOC(=O)c1c(NC(=O)CSc2n[nH]c(N)n2)sc(C(C)=O)c1C	GPR151 activ 13 | GPR151 confirm inactive | GPR119 counter inactive
COc1cccc(/C=N/NC(=O)c2cc(-c3ccco3)[nH]n2)c1O	none
CCc1ccccc1N(C)C(=O)c1cc2cc(OC)ccc2oc1=O	GPR151 activ 5.9 | GPR151 confirm inactive | GPR119 counter inactive
OCCCNc1ccc2ncc(-c3ccc(F)c(Cl)c3)n2n1	none
Cc1ccc(OCC(=O)NC23CC4CC(CC(C4)C2)C3)cc1C	GPR151 activ 5.1 | GPR151 confirm inactive | GPR119 counter inactive
CN(Cc1cn(-c2ccccc2)nc1-c1ccc(Cl)cc1)C(=O)CCC(=O)O	GPR151 activ 5.6 | GPR151 confirm inactive | GPR119 counter inactive
COc1cc2nc(NCc3ccc4c(c3)OCO4)nc(NCCO)c2cc1OC	none
CC(C)Cn1c(CN2CCN(c3ccc(F)cc3)CC2)nc2c1c(=O)n(C)c(=O)n2C	GPR151 activ 10 | GPR151 confirm inactive | GPR119 counter inactive
Cc1cc(C(C)(C)C)cc(S(=O)(=O)Nc2ccc3c(c2)C(=O)NC3=O)c1C	GPR151 activ 6.2 | GPR151 confirm inactive | GPR119 counter inactive
O=[N+]([O-])c1ccccc1CN1CCCC1	none
CC(=O)c1cccc(S(=O)(=O)NCC(F)(F)F)c1	GPR151 activ 5.5 | GPR151 confirm inactive | GPR119 counter inactive
Cc1nn(Cc2ccccc2)c(Cl)c1/C=N/Nc1ccc(S(N)(=O)=O)cc1[N+](=O)[O-]	GPR151 activ 5.2 | GPR151 confirm inactive | GPR119 counter inactive
CC1C(=O)N(Cc2ccc(Cl)cc2Cl)C(=O)CS1=O (stereo not given)	GPR151 activ 6.6 | GPR151 confirm inactive | GPR119 counter inactive
COc1cc(/C=C2/C(=N)N3N=C(CC(C)C)SC3=NC2=O)cc(Cl)c1OCCOc1ccc(C)cc1	none
Cc1ccc(C)c(NC(=O)C2(C)CC3c4ccccc4C2c2ccccc23)c1 (stereo not given)	none
Cc1[nH]n2c(=O)cc(Cc3ccccc3)nc2c1C#N	none
N#Cc1ccc(C(=O)C(=O)c2ccccc2)cc1C#N	none
CC(=O)c1ccc(NC(=S)NCC2CCCO2)cc1 (stereo not given)	GPR151 activ 5.4 | GPR151 confirm inactive | GPR119 counter inactive
Cc1cc(C)c(C)c(OCCNC(C)(C)C)c1	none
CCOC(=O)Cc1c(C)nc2c(-c3ccccc3)c[nH]n2c1=O	GPR151 activ 7.5 | GPR151 confirm inactive | GPR119 counter inactive
CCN1C(=O)Cc2cc(NC(=O)c3ccc(C(C)(C)C)cc3)ccc21	GPR151 activ 5.2 | GPR151 confirm inactive | GPR119 counter inactive
CCCSc1nc2c(c(=O)[nH]c(=O)n2C)n1CC(O)Oc1cccc2ccccc12 (stereo not given)	GPR151 activ 6.2 | GPR151 confirm inactive | GPR119 counter inactive
CSc1cccc(C(=O)Nc2nnc(-c3ccc(C)cc3C)o2)c1	none
O=C(N/N=C/c1cc([N+](=O)[O-])cc([N+](=O)[O-])c1O)c1ccncc1	none
COc1cc(C(=O)N2CCN(Cc3cccc(Oc4ccccc4)c3)CC2)cc(OC)c1OC	none
COc1cc(-c2noc(CCCC(=O)Nc3ccc(C)cc3C)n2)cc(OC)c1OC	none
COc1cccc(C(Nc2cc(C)ccn2)c2ccc3cccnc3c2O)c1 (stereo not given)	GPR151 activ 5.1, TEAD-YAP inh 80 | GPR151 confirm inactive | GPR119 counter inactive
Oc1ccc(O)cc1	GPR151 activ 5.1! | GPR151 confirm inactive | GPR119 counter inactive
COc1ccc2nc3c(cc(C#N)c4nc5ccc(C)cc5c(=O)n43)cc2c1	none
